Out of some 65,000 compounds screened, about 2,100 (3.2%) showed an effect of 50% or more. The median lay at about -52%. The list comes from a sample in which strong results are over-represented; it also holds similar structures and randomly drawn compounds.
These compounds were tested on Plasmodium falciparum (assay: Screen against P. falciparum Asexual Blood Stage (ABS), at 5uM). Conditions: tested at 5 uM.
Type: functional, Dd2
Compound N#Cc1cccc(C(=O)N2CCCC(O)(CO)CC2)c1 (stereo not given) has an INHIBITION of -41.3%. Work on COCCN(Cc1cnn(C)c1)c1nc2c(s1)c(C)nn2C yielded an INHIBITION of -50.7%. Work on c1cnc(N2CC3(CCN(C4CCOCC4)CC3)c3ccccc32)nc1 yielded an INHIBITION of 64%. O=C(NCCc1cccnc1)c1cn(CCN2CCNCC2)nn1 was tested, and the INHIBITION was -75.5%. Work on CC(NC1CCN(CCS(C)(=O)=O)CC1)c1cnn(C(C)C)c1 (stereo not given) yielded an INHIBITION of -83.1%. In the case of O=C1CN(c2ccc(CNc3cncc(-n4cccn4)n3)cc2)CCN1, the INHIBITION is reported as 52%. For O=C1N(c2ccsc2)CCC12CCCN(CC1CC1)C2 (stereo not given), the INHIBITION was 51.6%. With COCCNC(=O)c1ccc2c(=O)n3c(nc2c1)CCCC3 the INHIBITION was -68%. Work on CNC(=O)N1C[C@@H]2C[C@H](C(=O)Nc3cccnc3)[C@H](C1)O2 yielded an INHIBITION of -142%. For Cc1cnn(CCNCc2csc(-c3ccccc3)n2)c1, the INHIBITION was 66.6%. Cc1nc(N2CCCC2)nc2c1CCN(C(=O)N1CCCC1)CC2 gave an INHIBITION of 47%. Compound CS(=O)(=O)N1CCC(c2ccncn2)CC1 has an INHIBITION of -94.7%. With Clc1cccc(C[C@@H]2NCCC[C@@H]2Nc2ccccc2)c1 the INHIBITION was 88.7%. CN(C)CCOCC1CN(Cc2cccs2)Cc2ccnn2C1 (stereo not given) showed an INHIBITION of 63.4%. O=C(NC1=NCCCN1c1ccc(Cl)cc1)c1cccc(Cl)c1 showed an INHIBITION of -55.5%. With N#Cc1cn(C2CC2)c(=O)n(CC(O)c2ccccc2C(F)(F)F)c1=O (stereo not given) the INHIBITION was 51%. For COc1cccc(CCC2CCCN(Cc3ncc[nH]3)C2)c1 (stereo not given), the INHIBITION was 22%. In the case of CCc1cnc(CN(C(C)=O)C2CCN(Cc3nccn3C)C2)o1 (stereo not given), the INHIBITION is reported as 51.5%. Cc1cnn(CC2CCN(CC(O)Cn3cccn3)CC2)c1 (stereo not given) showed an INHIBITION of -78.8%. CCC(C)NC(=O)NCCC(=O)N1CCN(c2ccccn2)CC1 (stereo not given) showed an INHIBITION of -15.2%. With CC(=O)N(Cc1ncc(C(C)C)o1)C1CCN(Cc2cc(C)on2)C1 (stereo not given) the INHIBITION was -83.8%. Compound Cn1c(CN2CC[C@](C)(O)C(C)(C)C2)cc2ccccc21 has an INHIBITION of -28.6%. For CC(C)c1cc(C(=O)N2CCCC(Cn3cc(CO)nn3)C2)on1 (stereo not given), the INHIBITION was -137%. CCN(C(C)=O)c1nc(CN2CCCCC2Cn2cncn2)cs1 (stereo not given) was tested, and the INHIBITION was 9.81%. In the case of Cc1cc(C)n(CC(C)NC(=O)NCc2c(C)cc(C)[nH]c2=O)n1 (stereo not given), the INHIBITION is reported as -51.8%. In the case of COc1ccc(NC(=O)Cn2nc(C)c(C)cc2=O)cc1, the INHIBITION is reported as 25.5%. Cn1cc(CCC(=O)N2C[C@@H]3CC[C@H]2CN(Cc2ccccc2)C3)cn1 was tested, and the INHIBITION was 14.3%. Nc1cc(-c2c[nH]nc2C2CCN(C(=O)C3CCCC3)C2)ccn1 (stereo not given) showed an INHIBITION of -27.3%. For C=Cc1ccc(CN2C(=O)C3(CCNCC3)Nc3ccccc32)cc1, the INHIBITION was 87.7%. In the case of CC(C)C(=O)N1CCC(C2C(=O)Nc3ccccc32)CC1 (stereo not given), the INHIBITION is reported as -81.3%. Work on O=C(NCc1ccccc1Cl)c1[nH]nc2c1CS(=O)(=O)CC2 yielded an INHIBITION of -148%. For CN(C)Cc1csc(-c2nccn2Cc2ccsc2)c1, the INHIBITION was 17.1%. With Cc1cc2n(n1)CC(CNCc1ccc(-n3cccn3)nc1)CN2 (stereo not given) the INHIBITION was 15.1%. Cc1cc(C(=O)N2CCC(N3CCNC3=O)CC2)nn1C(C)(C)C showed an INHIBITION of -59.8%. For CC(C)c1cc(NC(=O)c2ccc([S+]([O-])C(C)C)cc2)[nH]n1 (stereo not given), the INHIBITION was -172%. In the case of Cc1noc(C)c1-c1cccc(CC2CCN(C(=O)c3cscn3)C2)n1 (stereo not given), the INHIBITION is reported as -100%. Work on CN1CC[C@@H]2[C@@H]1CCN2Cc1ccc2c(c1)OCO2 yielded an INHIBITION of 43%. For CC(C)N1CCc2[nH]nc(C(=O)N3CCN(C)CC3)c2C1, the INHIBITION was 49.2%. O=C1CCC2(CCC(NCc3ccsc3)CC2)N1Cc1ccccc1 (stereo not given) gave an INHIBITION of 65.3%. In the case of CCCN1CCCn2c(nc(CNC(=O)c3nccn3C)cc2=O)C1, the INHIBITION is reported as -91.8%. CCN(Cc1cccc(Cl)c1)Cc1ncc(C(C)(C)C)o1 gave an INHIBITION of -14.1%. CCOCC(=O)N1C[C@@H]2COC[C@]2(c2nc(C)no2)C1 showed an INHIBITION of -63.5%. For Cc1cc(-c2nccs2)nc(C2CCN(Cc3ccncc3)CC2)n1, the INHIBITION was -25.9%. In the case of Cc1ccc(CN2CCc3c(nnn3C)C2COCc2ccccc2)s1 (stereo not given), the INHIBITION is reported as -109%. CNc1cccc(C2CCCN(C(=O)c3cscn3)C2)n1 (stereo not given) showed an INHIBITION of -9%. CC(C)c1nnc2n1CCN(Cc1ccc3c(c1)OCCO3)C2 gave an INHIBITION of -93.4%. For O=C(CO)N1CCC(c2cncc(-c3cccc(Cl)c3)n2)CC1, the INHIBITION was -122%. COc1cccc(-c2cc(NCC(=O)O)nc3[nH]ccc23)n1 was tested, and the INHIBITION was -47%. With CNC(=O)c1cn[nH]c1C1(C)CCCN(Cc2ccccn2)C1 (stereo not given) the INHIBITION was 61.9%. Work on COc1ccc(CNCC2CCN(c3ccccc3OC)C2)cc1O (stereo not given) yielded an INHIBITION of 24.5%.

Source: ChEMBL document CHEMBL4513216, “Probing the Open Global Health Chemical Diversity Library for Multistage-Active Starting Points for Next-Generation Antimalarials” (ACS Infect Dis, 2020)
